# Data: the supplement of paper PMC4466140
# Tests used:
# Test in all cases: SPOT peptide array binding signal intensity (averaged, normalized) (arbitrary units (background-subtracted, floor 0; scale differs between SH3 domains)); higher = stronger binding of the SH3 domain to the peptide
# AgAbp1 = target: AgAbp1
# Outline: (§1)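 Binding signal refers to normalized, background-subtracted spot intensity averaged over replicates, expressed in arbitrary units that differ between domains. GST-fused SH3 domains from four yeast species were incubated at 10 μg/ml overnight at 4°C on cellulose membranes of synthetic 15-mer peptides with cysteines replaced by serines. Bound protein was detected with anti-GST antibody, an HRP anti-mouse secondary and luminol, and quantified with Genespotter.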
# AgBbc1 = target: AgBbc1
# Outline: as §1
# AgBem1-D1 = target: AgBem1-D1
# Outline: as §1
# AgBzz1-D1 = target: AgBzz1-D1
# Outline: as §1
# AgBzz1-D2 = target: AgBzz1-D2
# Outline: as §1
# AgCyk3 = target: AgCyk3
# Outline: as §1
# AgFus1 = target: AgFus1
# Outline: as §1
# AgHof1 = target: AgHof1
# Outline: as §1
# AgHse1 = target: AgHse1
# Outline: as §1
# AgLsb1 = target: AgLsb1
# Outline: as §1
# AgLsb4 = target: AgLsb4
# Outline: as §1
# AgMyo5 = target: AgMyo5
# Outline: as §1
# AgNbp2 = target: AgNbp2
# Outline: as §1
# AgRvs167 = target: AgRvs167
# Outline: as §1
# AgSho1 = target: AgSho1
# Outline: as §1
# AgSla1-D1-D2 = target: AgSla1-D1-D2
# Outline: as §1
# AgSla1-D3 = target: AgSla1-D3
# Outline: as §1
# CaAbp1-D1 = target: CaAbp1-D1
# Outline: as §1
# CaAbp1-D2 = target: CaAbp1-D2
# Outline: as §1
# CaBbc1 = target: CaBbc1
# Outline: as §1
# CaBem1-D1 = target: CaBem1-D1
# Outline: as §1
# CaBzz1-D1 = target: CaBzz1-D1
# Outline: as §1
# CaBzz1-D2 = target: CaBzz1-D2
# Outline: as §1
# CaCyk3 = target: CaCyk3
# Outline: as §1
# CaFus1 = target: CaFus1
# Outline: as §1
# CaHof1 = target: CaHof1
# Outline: as §1
# CaHse1 = target: CaHse1
# Outline: as §1
# CaLsb1 = target: CaLsb1
# Outline: as §1
# CaLsb4 = target: CaLsb4
# Outline: as §1
# CaMyo5 = target: CaMyo5
# Outline: as §1
# CaNbp2 = target: CaNbp2
# Outline: as §1
# CaRvs167 = target: CaRvs167
# Outline: as §1
# CaRvs167-3 = target: CaRvs167-3
# Outline: as §1
# CaSho1 = target: CaSho1
# Outline: as §1
# CaSla1-D1-D2 = target: CaSla1-D1-D2
# Outline: as §1
# CaSla1-D3 = target: CaSla1-D3
# Outline: as §1
# ScAbp1 = target: ScAbp1
# Outline: as §1
# ScBbc1 = target: ScBbc1
# Outline: as §1
# ScBem1-D1 = target: ScBem1-D1
# Outline: as §1
# ScBzz1-D1 = target: ScBzz1-D1
# Outline: as §1
# ScBzz1-D2 = target: ScBzz1-D2
# Outline: as §1
# ScCyk3 = target: ScCyk3
# Outline: as §1
# ScFus1 = target: ScFus1
# Outline: as §1
# ScHof1 = target: ScHof1
# Outline: as §1
# ScHse1 = target: ScHse1
# Outline: as §1
# ScLsb1 = target: ScLsb1
# Outline: as §1
# ScLsb2 = target: ScLsb2
# Outline: as §1
# ScLsb3 = target: ScLsb3
# Outline: as §1
# ScLsb4 = target: ScLsb4
# Outline: as §1
# ScMyo3 = target: ScMyo3
# Outline: as §1
# ScMyo5 = target: ScMyo5
# Outline: as §1
# ScNbp2 = target: ScNbp2
# Outline: as §1
# ScPex13 = target: ScPex13
# Outline: as §1
# ScRvs167 = target: ScRvs167
# Outline: as §1
# ScSho1 = target: ScSho1
# Outline: as §1
# ScSla1-D1-D2 = target: ScSla1-D1-D2
# Outline: as §1
# ScSla1-D3 = target: ScSla1-D3
# Outline: as §1
# SpAbp1-D1 = target: SpAbp1-D1
# Outline: as §1
# SpBbc1 = target: SpBbc1
# Outline: as §1
# SpBzz1-D1 = target: SpBzz1-D1
# Outline: as §1
# SpBzz1-D2 = target: SpBzz1-D2
# Outline: as §1
# SpCyk3 = target: SpCyk3
# Outline: as §1
# SpHof1 = target: SpHof1
# Outline: as §1
# SpHof1-2 = target: SpHof1-2
# Outline: as §1
# SpHof1-3 = target: SpHof1-3
# Outline: as §1
# SpHse1 = target: SpHse1
# Outline: as §1
# SpLsb1 = target: SpLsb1
# Outline: as §1
# SpLsb4 = target: SpLsb4
# Outline: as §1
# SpMyo1 = target: SpMyo1
# Outline: as §1
# SpNbp2 = target: SpNbp2
# Outline: as §1
# SpPex13 = target: SpPex13
# Outline: as §1
# SpRvs167 = target: SpRvs167
# Outline: as §1
# SpSla1-D1-D2 = target: SpSla1-D1-D2
# Outline: as §1
# SpSla1-D3 = target: SpSla1-D3
# Outline: as §1
binder,measurement,setting,value
SLSRRRFSLPSMPNV,SPOT peptide array binding signal intensity,AgAbp1,83.5
same,SPOT peptide array binding signal intensity,AgBbc1,114
same,SPOT peptide array binding signal intensity,AgBem1-D1,418
same,SPOT peptide array binding signal intensity,AgBzz1-D1,44.5
same,SPOT peptide array binding signal intensity,AgBzz1-D2,72.5
same,SPOT peptide array binding signal intensity,AgCyk3,6.5
same,SPOT peptide array binding signal intensity,AgFus1,404
same,SPOT peptide array binding signal intensity,AgHof1,158
same,SPOT peptide array binding signal intensity,AgHse1,1010
same,SPOT peptide array binding signal intensity,AgLsb1,1240
same,SPOT peptide array binding signal intensity,AgLsb4,41.5
same,SPOT peptide array binding signal intensity,AgMyo5,3
same,SPOT peptide array binding signal intensity,AgNbp2,97.5
same,SPOT peptide array binding signal intensity,AgRvs167,5
same,SPOT peptide array binding signal intensity,AgSho1,28
same,SPOT peptide array binding signal intensity,AgSla1-D1-D2,60
same,SPOT peptide array binding signal intensity,AgSla1-D3,6
same,SPOT peptide array binding signal intensity,CaAbp1-D1,872
same,SPOT peptide array binding signal intensity,CaAbp1-D2,370
same,SPOT peptide array binding signal intensity,CaBbc1,471
same,SPOT peptide array binding signal intensity,CaBem1-D1,112
same,SPOT peptide array binding signal intensity,CaBzz1-D1,183
same,SPOT peptide array binding signal intensity,CaBzz1-D2,189
same,SPOT peptide array binding signal intensity,CaCyk3,87.5
same,SPOT peptide array binding signal intensity,CaFus1,1080
same,SPOT peptide array binding signal intensity,CaHof1,0.5
same,SPOT peptide array binding signal intensity,CaHse1,62.8
same,SPOT peptide array binding signal intensity,CaLsb1,13
same,SPOT peptide array binding signal intensity,CaLsb4,52.5
same,SPOT peptide array binding signal intensity,CaMyo5,14.5
same,SPOT peptide array binding signal intensity,CaNbp2,282
same,SPOT peptide array binding signal intensity,CaRvs167,27
same,SPOT peptide array binding signal intensity,CaRvs167-3,152
same,SPOT peptide array binding signal intensity,CaSho1,477
same,SPOT peptide array binding signal intensity,CaSla1-D1-D2,471
same,SPOT peptide array binding signal intensity,CaSla1-D3,133
same,SPOT peptide array binding signal intensity,ScAbp1,94
same,SPOT peptide array binding signal intensity,ScBbc1,26.5
same,SPOT peptide array binding signal intensity,ScBem1-D1,28
same,SPOT peptide array binding signal intensity,ScBzz1-D1,54
same,SPOT peptide array binding signal intensity,ScBzz1-D2,29.5
same,SPOT peptide array binding signal intensity,ScCyk3,192
same,SPOT peptide array binding signal intensity,ScFus1,256
same,SPOT peptide array binding signal intensity,ScHof1,3
same,SPOT peptide array binding signal intensity,ScHse1,1590
same,SPOT peptide array binding signal intensity,ScLsb1,348
same,SPOT peptide array binding signal intensity,ScLsb2,42
same,SPOT peptide array binding signal intensity,ScLsb3,181
same,SPOT peptide array binding signal intensity,ScLsb4,9.5
same,SPOT peptide array binding signal intensity,ScMyo3,9.5
same,SPOT peptide array binding signal intensity,ScMyo5,9.25
same,SPOT peptide array binding signal intensity,ScNbp2,350
same,SPOT peptide array binding signal intensity,ScPex13,38
same,SPOT peptide array binding signal intensity,ScRvs167,37.3
same,SPOT peptide array binding signal intensity,ScSho1,743
same,SPOT peptide array binding signal intensity,ScSla1-D1-D2,636
same,SPOT peptide array binding signal intensity,ScSla1-D3,97.8
same,SPOT peptide array binding signal intensity,SpAbp1-D1,416
same,SPOT peptide array binding signal intensity,SpBbc1,8
same,SPOT peptide array binding signal intensity,SpBzz1-D1,311
same,SPOT peptide array binding signal intensity,SpBzz1-D2,1.75
same,SPOT peptide array binding signal intensity,SpCyk3,18
same,SPOT peptide array binding signal intensity,SpHof1,248
same,SPOT peptide array binding signal intensity,SpHof1-2,58.5
same,SPOT peptide array binding signal intensity,SpHof1-3,440
same,SPOT peptide array binding signal intensity,SpHse1,662
same,SPOT peptide array binding signal intensity,SpLsb1,270
same,SPOT peptide array binding signal intensity,SpLsb4,106
same,SPOT peptide array binding signal intensity,SpMyo1,15.5
same,SPOT peptide array binding signal intensity,SpNbp2,235
same,SPOT peptide array binding signal intensity,SpPex13,49
same,SPOT peptide array binding signal intensity,SpRvs167,14
same,SPOT peptide array binding signal intensity,SpSla1-D1-D2,5
same,SPOT peptide array binding signal intensity,SpSla1-D3,19
